Results taken from the supplement of paper PMC11732987, “Enantioselective OTUD7B fragment discovery through chemoproteomics screening and high-throughput optimisation” (Communications Chemistry, 2025).
Unmarked numbers belong to inactive results.

Assays:
Test in all cases: log2 ratio of Biotin-Ahx-Ub-VS probe labelling (fragment/DMSO); higher = less target engagement (more negative = stronger competition), active = hit call of the paper (q ≤ 0.05, log2 ratio ≤ -1)
Conditions in all cases: compound concentration: 200 uM; treatment time: 3 h
[1] = molecular target: T1, USP42 (UniProt Q9H9J4)
T1 sequence (whole entry): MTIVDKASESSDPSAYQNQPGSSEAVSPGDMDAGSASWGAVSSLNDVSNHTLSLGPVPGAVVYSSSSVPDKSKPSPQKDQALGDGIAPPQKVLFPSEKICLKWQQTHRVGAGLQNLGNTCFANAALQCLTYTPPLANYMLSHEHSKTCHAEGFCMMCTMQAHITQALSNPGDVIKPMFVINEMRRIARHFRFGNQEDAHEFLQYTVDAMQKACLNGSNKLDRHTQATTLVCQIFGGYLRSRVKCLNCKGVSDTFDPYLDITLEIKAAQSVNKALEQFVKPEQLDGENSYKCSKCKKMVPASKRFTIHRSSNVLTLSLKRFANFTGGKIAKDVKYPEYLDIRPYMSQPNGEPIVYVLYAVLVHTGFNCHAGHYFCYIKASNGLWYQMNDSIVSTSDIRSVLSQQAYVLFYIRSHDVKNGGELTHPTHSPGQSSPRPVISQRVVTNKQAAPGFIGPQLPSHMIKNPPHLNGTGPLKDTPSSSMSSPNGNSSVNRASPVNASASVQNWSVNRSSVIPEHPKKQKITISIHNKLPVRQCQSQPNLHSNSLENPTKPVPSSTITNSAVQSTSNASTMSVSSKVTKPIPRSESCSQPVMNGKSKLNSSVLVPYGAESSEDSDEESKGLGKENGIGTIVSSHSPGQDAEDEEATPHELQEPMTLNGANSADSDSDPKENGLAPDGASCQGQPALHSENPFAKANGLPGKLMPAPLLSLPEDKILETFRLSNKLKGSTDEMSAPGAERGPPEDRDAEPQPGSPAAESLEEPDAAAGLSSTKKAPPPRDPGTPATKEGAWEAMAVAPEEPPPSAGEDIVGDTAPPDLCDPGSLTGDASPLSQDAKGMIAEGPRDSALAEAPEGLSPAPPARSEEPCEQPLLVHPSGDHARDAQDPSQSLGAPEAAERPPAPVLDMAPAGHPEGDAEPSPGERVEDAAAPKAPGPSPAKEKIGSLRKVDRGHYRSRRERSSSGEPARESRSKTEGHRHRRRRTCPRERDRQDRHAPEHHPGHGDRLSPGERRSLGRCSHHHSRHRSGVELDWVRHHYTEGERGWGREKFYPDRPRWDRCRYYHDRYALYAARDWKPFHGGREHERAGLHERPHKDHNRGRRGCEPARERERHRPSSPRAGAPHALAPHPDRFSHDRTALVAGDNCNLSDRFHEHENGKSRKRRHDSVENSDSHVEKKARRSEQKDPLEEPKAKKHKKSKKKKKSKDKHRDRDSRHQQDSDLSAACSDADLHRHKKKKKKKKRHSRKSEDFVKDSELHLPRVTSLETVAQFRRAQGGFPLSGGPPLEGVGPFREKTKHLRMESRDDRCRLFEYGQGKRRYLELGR
In short: (§1)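 Labelled DUBs from HEK293T lysate were NeutrAvidin-enriched, digested with LysC and trypsin, and run by diaPASEF LC-MS/MS. Before that, each 495 µg sample in Tris/CHAPS/IGEPAL buffer with protease inhibitors was treated in triplicate with fragment at 200 µM or vehicle for 3 h, then with Biotin-Ahx-Ub-VS at 0.5 µM final for 1 h. Values are average log2 ratios of fragment over vehicle by unpaired t-test, based on global-median-normalised Spectronaut label-free quantities from proteins with ≥2 unique peptides.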

[2] = molecular target: USP46 (UniProt P62068)
Chain of USP46 (P62068 whole entry): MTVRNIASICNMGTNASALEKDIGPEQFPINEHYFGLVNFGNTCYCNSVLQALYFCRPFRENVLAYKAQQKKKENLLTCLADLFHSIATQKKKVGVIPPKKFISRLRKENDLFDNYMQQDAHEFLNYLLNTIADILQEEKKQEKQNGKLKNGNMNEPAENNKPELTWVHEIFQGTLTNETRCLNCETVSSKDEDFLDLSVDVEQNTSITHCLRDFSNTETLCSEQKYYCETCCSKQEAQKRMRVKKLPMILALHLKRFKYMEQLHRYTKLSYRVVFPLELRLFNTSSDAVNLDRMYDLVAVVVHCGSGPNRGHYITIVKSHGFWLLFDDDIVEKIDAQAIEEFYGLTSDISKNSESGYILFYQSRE
In short: as §1

[3] = molecular target: T2, USP47 (UniProt Q96K76)
T2 sequence (whole entry): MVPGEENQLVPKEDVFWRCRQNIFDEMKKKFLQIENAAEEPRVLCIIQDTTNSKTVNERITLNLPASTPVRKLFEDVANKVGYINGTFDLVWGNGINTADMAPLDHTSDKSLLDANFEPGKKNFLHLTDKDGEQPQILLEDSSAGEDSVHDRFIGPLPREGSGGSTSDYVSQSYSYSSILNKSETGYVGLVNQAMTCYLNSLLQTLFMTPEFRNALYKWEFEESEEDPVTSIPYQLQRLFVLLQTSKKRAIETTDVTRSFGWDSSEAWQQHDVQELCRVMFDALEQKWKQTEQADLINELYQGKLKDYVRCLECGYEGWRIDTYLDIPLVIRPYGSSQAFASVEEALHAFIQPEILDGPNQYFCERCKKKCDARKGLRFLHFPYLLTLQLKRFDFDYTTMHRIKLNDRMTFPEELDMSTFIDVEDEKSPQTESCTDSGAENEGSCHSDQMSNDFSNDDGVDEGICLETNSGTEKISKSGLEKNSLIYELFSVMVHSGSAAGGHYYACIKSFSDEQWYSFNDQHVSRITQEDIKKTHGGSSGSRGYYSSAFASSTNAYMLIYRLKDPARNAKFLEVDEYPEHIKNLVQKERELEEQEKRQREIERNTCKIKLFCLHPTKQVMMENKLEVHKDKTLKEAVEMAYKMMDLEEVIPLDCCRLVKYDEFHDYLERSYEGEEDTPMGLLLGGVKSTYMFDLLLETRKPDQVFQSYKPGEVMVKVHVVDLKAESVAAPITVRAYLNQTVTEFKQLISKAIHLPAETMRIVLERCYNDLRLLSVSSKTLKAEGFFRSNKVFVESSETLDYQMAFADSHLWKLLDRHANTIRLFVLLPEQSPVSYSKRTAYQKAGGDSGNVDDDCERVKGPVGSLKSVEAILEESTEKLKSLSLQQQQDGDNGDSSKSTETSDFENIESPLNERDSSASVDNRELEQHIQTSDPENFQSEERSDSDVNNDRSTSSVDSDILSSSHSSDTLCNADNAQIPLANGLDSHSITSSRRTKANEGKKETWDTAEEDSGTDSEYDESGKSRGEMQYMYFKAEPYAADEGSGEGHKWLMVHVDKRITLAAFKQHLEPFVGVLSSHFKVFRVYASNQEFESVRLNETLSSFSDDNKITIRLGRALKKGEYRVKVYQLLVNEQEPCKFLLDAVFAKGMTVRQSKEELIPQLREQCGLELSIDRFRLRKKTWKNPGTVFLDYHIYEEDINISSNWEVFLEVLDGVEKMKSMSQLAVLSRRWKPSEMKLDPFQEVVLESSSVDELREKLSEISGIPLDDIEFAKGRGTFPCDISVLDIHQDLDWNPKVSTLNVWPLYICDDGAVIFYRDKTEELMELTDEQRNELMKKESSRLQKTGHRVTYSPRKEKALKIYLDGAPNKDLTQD
In short: as §1

[4] = molecular target: T3, USP48 (UniProt Q86UV5)
T3 sequence (whole entry): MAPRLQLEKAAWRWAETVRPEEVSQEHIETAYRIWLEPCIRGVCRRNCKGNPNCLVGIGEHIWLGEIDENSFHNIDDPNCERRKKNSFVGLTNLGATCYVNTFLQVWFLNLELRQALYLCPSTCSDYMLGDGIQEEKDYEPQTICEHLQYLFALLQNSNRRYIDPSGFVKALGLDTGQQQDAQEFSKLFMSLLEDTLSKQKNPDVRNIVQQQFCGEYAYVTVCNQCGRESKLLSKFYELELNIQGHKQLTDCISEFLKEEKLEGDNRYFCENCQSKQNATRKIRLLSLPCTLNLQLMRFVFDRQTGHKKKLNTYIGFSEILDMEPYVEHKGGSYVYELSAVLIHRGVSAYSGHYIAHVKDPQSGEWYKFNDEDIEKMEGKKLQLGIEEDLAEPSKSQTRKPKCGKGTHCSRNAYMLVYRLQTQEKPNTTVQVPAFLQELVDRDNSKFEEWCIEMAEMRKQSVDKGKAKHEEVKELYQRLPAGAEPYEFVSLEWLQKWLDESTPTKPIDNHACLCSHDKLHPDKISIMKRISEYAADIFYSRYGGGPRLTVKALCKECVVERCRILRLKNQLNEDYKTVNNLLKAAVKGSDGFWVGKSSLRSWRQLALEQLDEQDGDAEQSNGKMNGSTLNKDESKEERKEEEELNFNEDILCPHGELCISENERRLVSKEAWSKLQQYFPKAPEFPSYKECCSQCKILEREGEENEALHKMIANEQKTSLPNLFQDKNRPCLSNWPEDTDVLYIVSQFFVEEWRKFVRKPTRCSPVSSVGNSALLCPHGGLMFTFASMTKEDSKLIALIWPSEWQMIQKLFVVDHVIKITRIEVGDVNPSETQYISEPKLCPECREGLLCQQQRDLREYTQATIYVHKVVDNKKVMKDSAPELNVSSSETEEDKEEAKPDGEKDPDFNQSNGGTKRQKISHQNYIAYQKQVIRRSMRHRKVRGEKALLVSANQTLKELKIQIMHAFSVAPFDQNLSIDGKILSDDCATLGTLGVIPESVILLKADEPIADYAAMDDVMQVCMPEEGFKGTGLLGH
In short: as §1

[5] = molecular target: T4, USP5 (UniProt P45974)
T4 sequence (whole entry): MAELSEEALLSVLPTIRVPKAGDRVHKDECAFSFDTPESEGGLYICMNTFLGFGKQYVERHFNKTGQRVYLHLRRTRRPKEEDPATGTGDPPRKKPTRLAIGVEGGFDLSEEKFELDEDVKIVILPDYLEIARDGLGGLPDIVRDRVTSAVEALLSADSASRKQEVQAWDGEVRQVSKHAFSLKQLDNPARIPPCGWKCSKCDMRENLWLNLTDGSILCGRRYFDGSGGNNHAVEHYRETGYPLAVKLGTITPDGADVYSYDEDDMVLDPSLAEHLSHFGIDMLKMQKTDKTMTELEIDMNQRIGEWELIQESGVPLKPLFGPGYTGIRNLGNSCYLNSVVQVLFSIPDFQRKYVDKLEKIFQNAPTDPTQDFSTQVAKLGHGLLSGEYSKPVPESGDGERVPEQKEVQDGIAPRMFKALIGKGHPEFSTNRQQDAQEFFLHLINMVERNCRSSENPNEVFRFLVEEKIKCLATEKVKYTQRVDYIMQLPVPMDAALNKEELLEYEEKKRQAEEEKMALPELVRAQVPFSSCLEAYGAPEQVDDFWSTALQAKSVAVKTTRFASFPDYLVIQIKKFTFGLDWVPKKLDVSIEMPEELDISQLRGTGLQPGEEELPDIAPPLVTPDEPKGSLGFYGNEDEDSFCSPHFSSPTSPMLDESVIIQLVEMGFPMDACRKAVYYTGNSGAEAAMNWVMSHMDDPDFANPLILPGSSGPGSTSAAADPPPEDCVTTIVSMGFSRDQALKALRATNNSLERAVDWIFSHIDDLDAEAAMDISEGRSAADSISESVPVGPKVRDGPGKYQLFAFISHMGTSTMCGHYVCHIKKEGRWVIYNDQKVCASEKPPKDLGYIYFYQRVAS
In short: as §1

[6] = molecular target: USP54 (UniProt Q70EL1)
Chain of USP54 (Q70EL1 whole entry): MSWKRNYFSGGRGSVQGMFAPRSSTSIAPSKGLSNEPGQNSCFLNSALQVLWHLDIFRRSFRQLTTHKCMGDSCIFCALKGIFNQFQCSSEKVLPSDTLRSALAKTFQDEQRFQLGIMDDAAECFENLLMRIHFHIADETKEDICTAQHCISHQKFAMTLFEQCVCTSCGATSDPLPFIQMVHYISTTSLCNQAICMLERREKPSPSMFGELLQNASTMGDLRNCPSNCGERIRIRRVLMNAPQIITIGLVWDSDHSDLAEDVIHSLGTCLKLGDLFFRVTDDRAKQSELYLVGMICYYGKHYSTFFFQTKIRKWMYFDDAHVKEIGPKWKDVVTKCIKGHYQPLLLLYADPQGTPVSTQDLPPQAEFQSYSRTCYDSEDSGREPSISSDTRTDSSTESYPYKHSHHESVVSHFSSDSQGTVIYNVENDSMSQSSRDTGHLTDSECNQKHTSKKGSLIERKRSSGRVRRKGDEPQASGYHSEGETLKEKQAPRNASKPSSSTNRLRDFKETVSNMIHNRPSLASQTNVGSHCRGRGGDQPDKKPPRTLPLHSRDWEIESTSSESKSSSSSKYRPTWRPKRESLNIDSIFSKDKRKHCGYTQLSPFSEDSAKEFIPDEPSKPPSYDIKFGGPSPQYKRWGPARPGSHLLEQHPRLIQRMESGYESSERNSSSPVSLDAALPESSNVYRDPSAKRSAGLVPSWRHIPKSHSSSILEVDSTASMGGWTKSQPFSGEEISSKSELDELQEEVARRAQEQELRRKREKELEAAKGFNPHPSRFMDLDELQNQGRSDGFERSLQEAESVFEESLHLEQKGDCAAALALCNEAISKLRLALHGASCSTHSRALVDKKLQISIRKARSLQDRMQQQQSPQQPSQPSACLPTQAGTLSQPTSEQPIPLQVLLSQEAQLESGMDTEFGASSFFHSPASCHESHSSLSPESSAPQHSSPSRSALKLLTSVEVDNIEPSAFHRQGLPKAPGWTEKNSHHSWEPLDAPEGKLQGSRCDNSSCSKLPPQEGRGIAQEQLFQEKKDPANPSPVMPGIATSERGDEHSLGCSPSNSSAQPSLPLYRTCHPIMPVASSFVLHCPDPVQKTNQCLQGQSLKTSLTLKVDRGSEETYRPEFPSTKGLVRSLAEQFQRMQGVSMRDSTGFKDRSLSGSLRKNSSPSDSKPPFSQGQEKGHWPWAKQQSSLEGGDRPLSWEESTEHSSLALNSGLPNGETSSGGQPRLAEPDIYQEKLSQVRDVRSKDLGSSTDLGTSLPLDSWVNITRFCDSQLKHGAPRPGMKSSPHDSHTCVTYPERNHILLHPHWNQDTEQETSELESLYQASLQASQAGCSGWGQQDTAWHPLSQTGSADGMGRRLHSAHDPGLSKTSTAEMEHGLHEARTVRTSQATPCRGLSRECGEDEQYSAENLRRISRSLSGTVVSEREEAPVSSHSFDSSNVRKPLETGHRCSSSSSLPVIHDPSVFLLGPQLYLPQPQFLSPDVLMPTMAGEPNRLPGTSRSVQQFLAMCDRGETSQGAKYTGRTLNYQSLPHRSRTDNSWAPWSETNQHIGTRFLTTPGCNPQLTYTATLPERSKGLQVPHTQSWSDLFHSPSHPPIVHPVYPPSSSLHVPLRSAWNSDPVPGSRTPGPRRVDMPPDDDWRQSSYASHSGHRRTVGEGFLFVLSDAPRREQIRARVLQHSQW
In short: as §1

[7] = molecular target: USP7 (UniProt Q93009)
In short: as §1

[8] = molecular target: T5, USP8 (UniProt P40818)
T5 sequence (whole entry): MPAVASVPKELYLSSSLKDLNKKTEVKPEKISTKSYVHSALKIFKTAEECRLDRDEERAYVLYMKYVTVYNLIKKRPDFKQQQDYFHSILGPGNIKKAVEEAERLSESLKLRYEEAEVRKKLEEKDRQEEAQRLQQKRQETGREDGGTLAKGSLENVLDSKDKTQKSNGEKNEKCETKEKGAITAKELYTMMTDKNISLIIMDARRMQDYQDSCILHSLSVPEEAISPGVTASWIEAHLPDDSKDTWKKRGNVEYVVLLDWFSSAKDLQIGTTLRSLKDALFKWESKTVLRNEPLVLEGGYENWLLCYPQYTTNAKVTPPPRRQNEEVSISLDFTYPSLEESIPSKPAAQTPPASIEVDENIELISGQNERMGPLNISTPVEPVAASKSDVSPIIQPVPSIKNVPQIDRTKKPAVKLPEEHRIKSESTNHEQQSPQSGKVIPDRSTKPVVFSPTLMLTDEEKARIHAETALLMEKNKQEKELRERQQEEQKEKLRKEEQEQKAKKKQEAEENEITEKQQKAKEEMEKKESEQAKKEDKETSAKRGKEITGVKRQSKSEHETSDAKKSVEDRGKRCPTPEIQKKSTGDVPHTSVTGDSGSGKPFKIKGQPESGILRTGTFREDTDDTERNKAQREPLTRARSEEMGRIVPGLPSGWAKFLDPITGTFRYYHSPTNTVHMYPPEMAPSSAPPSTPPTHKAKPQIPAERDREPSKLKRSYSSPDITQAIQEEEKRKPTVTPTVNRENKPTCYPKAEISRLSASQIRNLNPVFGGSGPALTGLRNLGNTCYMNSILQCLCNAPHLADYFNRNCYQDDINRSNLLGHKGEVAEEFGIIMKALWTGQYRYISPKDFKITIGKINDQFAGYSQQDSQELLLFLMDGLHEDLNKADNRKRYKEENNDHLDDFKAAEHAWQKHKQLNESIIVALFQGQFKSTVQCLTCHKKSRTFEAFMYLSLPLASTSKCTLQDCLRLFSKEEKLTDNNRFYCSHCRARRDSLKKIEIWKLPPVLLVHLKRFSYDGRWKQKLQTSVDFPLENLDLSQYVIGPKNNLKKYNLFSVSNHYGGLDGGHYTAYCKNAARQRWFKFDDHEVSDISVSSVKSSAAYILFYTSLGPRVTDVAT
In short: as §1

[9] = molecular target: USP9X (UniProt Q93008)
Chain of USP9X (Q93008 whole entry): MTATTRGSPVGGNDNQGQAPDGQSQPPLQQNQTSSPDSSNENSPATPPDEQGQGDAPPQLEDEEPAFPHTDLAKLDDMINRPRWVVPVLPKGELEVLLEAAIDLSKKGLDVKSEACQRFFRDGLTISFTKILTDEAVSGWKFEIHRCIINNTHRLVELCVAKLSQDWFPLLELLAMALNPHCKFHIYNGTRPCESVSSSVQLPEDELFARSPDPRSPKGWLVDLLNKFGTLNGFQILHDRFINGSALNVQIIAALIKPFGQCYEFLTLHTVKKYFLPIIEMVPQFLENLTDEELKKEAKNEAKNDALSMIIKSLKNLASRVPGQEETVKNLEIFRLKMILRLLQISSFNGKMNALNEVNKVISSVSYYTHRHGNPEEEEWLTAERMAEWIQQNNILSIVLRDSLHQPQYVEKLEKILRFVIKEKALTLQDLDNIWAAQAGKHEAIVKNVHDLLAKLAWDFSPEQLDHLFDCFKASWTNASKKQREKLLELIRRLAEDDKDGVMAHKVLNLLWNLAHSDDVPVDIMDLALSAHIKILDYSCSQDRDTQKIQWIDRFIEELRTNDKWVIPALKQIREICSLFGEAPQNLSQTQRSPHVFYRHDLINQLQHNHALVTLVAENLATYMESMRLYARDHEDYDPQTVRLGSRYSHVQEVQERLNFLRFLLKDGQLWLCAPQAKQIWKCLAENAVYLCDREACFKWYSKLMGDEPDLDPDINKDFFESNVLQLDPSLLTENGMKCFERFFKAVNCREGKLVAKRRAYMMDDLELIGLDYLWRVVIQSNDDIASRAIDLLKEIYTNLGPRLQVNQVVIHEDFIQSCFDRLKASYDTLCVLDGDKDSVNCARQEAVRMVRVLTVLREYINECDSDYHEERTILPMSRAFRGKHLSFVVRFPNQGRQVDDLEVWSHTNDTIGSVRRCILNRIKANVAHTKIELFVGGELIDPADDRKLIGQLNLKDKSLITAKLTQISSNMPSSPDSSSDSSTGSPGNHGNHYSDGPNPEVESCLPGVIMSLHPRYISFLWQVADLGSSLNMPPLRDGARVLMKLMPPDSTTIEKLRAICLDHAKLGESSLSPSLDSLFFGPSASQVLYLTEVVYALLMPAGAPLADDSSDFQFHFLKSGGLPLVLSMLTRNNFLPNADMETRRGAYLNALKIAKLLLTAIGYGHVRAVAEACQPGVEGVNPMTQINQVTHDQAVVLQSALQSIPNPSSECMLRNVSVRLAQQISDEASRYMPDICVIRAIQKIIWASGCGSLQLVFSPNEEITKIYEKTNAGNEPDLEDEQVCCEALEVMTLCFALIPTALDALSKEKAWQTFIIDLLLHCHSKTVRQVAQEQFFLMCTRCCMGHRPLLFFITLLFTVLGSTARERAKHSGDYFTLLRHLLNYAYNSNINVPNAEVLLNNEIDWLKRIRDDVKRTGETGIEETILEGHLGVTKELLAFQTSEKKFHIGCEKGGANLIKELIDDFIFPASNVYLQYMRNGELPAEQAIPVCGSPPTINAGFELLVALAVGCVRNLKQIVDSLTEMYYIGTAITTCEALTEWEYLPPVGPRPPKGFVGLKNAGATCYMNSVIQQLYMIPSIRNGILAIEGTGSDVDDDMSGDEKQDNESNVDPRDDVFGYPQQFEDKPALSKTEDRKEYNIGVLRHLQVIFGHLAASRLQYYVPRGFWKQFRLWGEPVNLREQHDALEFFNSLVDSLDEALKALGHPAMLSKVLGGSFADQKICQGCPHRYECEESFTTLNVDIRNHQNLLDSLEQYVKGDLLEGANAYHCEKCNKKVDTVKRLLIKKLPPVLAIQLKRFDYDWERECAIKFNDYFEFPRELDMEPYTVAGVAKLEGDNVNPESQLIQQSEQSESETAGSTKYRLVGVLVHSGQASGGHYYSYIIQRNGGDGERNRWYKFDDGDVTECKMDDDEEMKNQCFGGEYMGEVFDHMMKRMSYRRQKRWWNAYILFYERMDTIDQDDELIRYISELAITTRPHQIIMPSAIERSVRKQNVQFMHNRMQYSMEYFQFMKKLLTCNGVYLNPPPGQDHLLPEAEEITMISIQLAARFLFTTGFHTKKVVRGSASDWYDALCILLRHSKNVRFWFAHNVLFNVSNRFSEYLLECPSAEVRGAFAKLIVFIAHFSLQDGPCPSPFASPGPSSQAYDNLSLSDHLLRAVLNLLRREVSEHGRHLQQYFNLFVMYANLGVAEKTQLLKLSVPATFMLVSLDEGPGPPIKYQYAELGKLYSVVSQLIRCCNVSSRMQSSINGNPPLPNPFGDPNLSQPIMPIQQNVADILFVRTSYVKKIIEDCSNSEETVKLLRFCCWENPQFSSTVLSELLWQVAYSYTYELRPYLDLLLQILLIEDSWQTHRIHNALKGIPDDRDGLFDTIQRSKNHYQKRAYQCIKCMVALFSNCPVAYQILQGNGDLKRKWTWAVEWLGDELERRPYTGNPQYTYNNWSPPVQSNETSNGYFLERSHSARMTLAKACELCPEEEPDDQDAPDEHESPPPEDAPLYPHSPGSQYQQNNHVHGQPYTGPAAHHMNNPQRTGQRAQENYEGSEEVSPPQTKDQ
In short: as §1

[10] = molecular target: UniProt O00487
Chain of UniProt O00487 (O00487 whole entry): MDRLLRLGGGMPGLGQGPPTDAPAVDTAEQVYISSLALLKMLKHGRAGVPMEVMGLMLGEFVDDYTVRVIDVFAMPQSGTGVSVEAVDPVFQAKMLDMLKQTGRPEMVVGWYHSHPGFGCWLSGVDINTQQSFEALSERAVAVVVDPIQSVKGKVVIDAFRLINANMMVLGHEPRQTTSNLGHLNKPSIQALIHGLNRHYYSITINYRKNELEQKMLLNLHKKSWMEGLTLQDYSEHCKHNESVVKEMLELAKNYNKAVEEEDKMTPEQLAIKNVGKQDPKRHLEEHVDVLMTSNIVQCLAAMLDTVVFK
In short: as §1

Row | Compound | log2 ratio of Biotin-Ahx-Ub-VS probe labelling [1] | log2 ratio of Biotin-Ahx-Ub-VS probe labelling [2] | log2 ratio of Biotin-Ahx-Ub-VS probe labelling [3] | log2 ratio of Biotin-Ahx-Ub-VS probe labelling [4] | log2 ratio of Biotin-Ahx-Ub-VS probe labelling [5] | log2 ratio of Biotin-Ahx-Ub-VS probe labelling [6] | log2 ratio of Biotin-Ahx-Ub-VS probe labelling [7] | log2 ratio of Biotin-Ahx-Ub-VS probe labelling [8] | log2 ratio of Biotin-Ahx-Ub-VS probe labelling [9] | log2 ratio of Biotin-Ahx-Ub-VS probe labelling [10]
1 | Cl.Cn1nc2c(c1CNC(=O)CCl)CCCC2 | -0.241 | 0.117 | 0.0138 | -0.0889 | 0.0696 | 0.268 | -0.055 | -0.598 | -0.188 | 0.0603
2 | Cc1ccccc1OCC(=O)N1CCN(C(=O)CCl)CC1 | 0.258 | -0.329 | -1.19 (active) | -0.356 | 0.0461 | -0.923 | -0.701 | 0.0472 | -0.0136 | 0.0797
